Compound activity: PubChem BioAssay, several laboratories
In the library only some 2.2% were active in any assay of this set; here they are far more common.
PLCb3 inh: human PLC-beta3 inhibitors, primary screen, biochemical, fluorescence; Purified PLC-beta3, fluorogenic substrate; inhibition, % at 12.2 µM; 370,000 tested, 0.18% active; in the data active = inhibition above about 11%
NPR2 activator: human GC-B receptor activators, primary screen, HEK293 GC-B cells, cGMP TR-FRET, EC30 CNP | Atrial natriuretic peptide receptor 2 (Homo sapiens), P20594 | 0% at EC30 CNP, 100% saturating CNP | activation, % at 10 µM | 370,000 tested, 0.11% active;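 active = activation at 10 µM reaching about 35% in either raw or pattern-adjusted values, limit read from the data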
Target sequence (P20594 whole entry, looked up): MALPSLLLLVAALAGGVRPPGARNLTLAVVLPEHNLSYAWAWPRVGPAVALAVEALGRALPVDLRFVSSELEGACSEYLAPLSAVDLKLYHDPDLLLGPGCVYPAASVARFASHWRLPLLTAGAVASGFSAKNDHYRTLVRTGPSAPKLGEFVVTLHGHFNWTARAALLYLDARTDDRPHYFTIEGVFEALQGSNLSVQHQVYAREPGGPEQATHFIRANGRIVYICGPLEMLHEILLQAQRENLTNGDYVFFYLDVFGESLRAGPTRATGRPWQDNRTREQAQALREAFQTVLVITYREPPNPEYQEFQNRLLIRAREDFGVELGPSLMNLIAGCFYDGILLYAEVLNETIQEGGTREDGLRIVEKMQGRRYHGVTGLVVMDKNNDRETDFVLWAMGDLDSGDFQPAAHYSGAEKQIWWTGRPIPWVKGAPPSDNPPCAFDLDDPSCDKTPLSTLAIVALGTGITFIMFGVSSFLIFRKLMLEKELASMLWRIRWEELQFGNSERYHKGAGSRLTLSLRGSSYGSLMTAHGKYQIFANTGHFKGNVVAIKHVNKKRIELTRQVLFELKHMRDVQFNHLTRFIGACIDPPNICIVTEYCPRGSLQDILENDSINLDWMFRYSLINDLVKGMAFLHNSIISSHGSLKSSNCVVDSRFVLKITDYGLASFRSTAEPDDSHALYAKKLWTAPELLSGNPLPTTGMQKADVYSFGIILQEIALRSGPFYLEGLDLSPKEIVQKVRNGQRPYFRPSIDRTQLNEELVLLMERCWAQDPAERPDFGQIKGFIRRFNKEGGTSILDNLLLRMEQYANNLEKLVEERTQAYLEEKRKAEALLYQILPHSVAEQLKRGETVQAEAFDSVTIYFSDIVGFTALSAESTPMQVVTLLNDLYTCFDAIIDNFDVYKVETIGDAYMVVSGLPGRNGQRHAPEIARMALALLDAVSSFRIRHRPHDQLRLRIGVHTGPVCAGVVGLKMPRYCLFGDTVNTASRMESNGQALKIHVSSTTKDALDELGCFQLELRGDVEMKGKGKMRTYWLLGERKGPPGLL
PLCg1 inh: PLC-gamma1 enzyme inhibitors, primary screen, biochemical, fluorescence, purified enzyme; 1-phosphatidylinositol 4,5-bisphosphate phosphodiesterase gamma-1 (Homo sapiens), P19174; fluorogenic substrate; inhibition, % at 12.2 µM; 370,000 tested, 0.84% active; in the data active = inhibition above about 9.5%
PfM18AAP inh: PfM18AAP inhibitors, malaria aminopeptidase, primary screen, biochemical, QFRET, recombinant enzyme. H-Glu-NHMec fluorogenic cleavage. 290,000 tested, 1.2% active. AID 1822, 2009. inhibition, % at 7.35 µM. M18 aspartyl aminopeptidase (Plasmodium falciparum 3D7);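 active = inhibition above the campaign mean inhibition over all tested compounds plus 3 SD, cut at about 28% in these data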
GC-A act: GC-A stimulated cGMP production enhancers – HEK293 GC-A cells, cGMP TR-FRET, EC30 ANP, primary screen | Atrial natriuretic peptide receptor 1 (Homo sapiens), P16066 | 0% at EC30 ANP, 100% saturating ANP | activation, % at 10 µM | 370,000 tested, 0.14% active; in the data active = activation above about 40%
Rce1 inh: yeast Rce1p protease inhibitors, primary screen, biochemical, fluorescence, cell-free homogeneous; AID 2563, 2010; yeast membranes, quenched prenylated peptide cleavage fluorescence; 290,000 tested, 0.27% active; calls only;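 active = fall in fluorescence gain of 50% or more versus controls, with final raw signal at or below 3038400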
Of the large screens only hits and unclear results are named; the others gave an inactive call.

O=C(COc1ccccc1)NNc1nc2c(F)cccc2s1	none
O=C(Cn1nnc(-c2ccccc2)n1)OC1CCOC1=O (stereo not given)	GC-A act 54
Cc1cccc(N2CCc3c2nc2ccc(Br)cc2c3N)c1	Rce1 inh active (no result: NPR2 activator, GC-A act)
Cc1cccc(Nc2nc3c(c(=O)n(C)c(=O)n3C)n2Cc2ccccc2)c1	NPR2 activator 47, GC-A act 53
Cc1ccc(NC2CCCN(C(=O)CCN3CCCCO3)C2)cc1C (stereo not given)	PLCg1 inh 11.9
O=C(Nc1ncc(Cl)cn1)c1cccs1	none
Cc1cccc(C)c1NC(=O)CSc1nnc(-c2ccco2)c(-c2ccco2)n1	none (no result: PLCb3 inh, NPR2 activator, PLCg1 inh, GC-A act)
O=C1NC[C@@H]2CCCN2C1=O	none (no result: PfM18AAP inh, Rce1 inh)
Nc1nonc1NN=C1CCCCC1	PfM18AAP inh 31
Cc1ccc(/C=c2/sc3n(c2=O)CCCN=3)o1	none
O=C(NNc1nc2c(F)cccc2s1)c1cc(=O)c2ccccc2o1	PfM18AAP inh 30
O=C1OCCC1Sc1nnnn1-c1ccc(Cl)cc1 (stereo not given)	GC-A act 65
COc1cccc(OC(C)CCN2CCC(C(O)(c3ccccc3)c3ccccc3)CC2)c1 (stereo not given)	none (no result: PfM18AAP inh, Rce1 inh)
COc1ccc(CN(C2CCCC2)S(=O)(=O)c2ccc(-n3cnnn3)c(OC)c2)cc1OC	Rce1 inh active
Cc1cccc(-c2cccc3c4c([nH]c23)[C@@H]2C[C@H]3[C@@H](C(=O)N2CC4)[C@H](C)ON3C)c1	none (no result: PfM18AAP inh, Rce1 inh)
COC(=O)c1c(NC(=O)c2ccoc2C)sc2c1CCC2	none
COc1ccc(C#Cc2c(-c3ccsc3)oc3ccc(N4CCOCC4)cc23)cc1	none (no result: PfM18AAP inh)
CC(/C=N/n1cnnc1)=C\c1ccccc1	none
CC1(C)Cc2c(c(N3CCOCC3)nc3sc4c(NCc5ccco5)nnnc4c23)CS1	NPR2 activator 48, GC-A act 55
COc1cc(-c2csc(N3CCC(C(N)=O)CC3)n2)cc(OC)c1OC	none (no result: PfM18AAP inh, Rce1 inh)
COc1c2ccoc2nc2c(OC)cccc12	Rce1 inh active (no result: NPR2 activator, GC-A act)
COC(=O)C1CCCN(C(=O)C(Cc2ccc3c(c2)OCO3)NC(C)=O)C1 (stereo not given)	none (no result: PfM18AAP inh, Rce1 inh)
C=CCCC(=O)N(Cc1ccccc1)c1ccccc1C(=O)Nc1cc(OC)ccc1OC	none (no result: PfM18AAP inh, Rce1 inh)
S=c1[nH]nc(-c2ccco2)n1-c1ccc(Cl)cc1	PfM18AAP inh 30
N#C/C=C1/NC(=O)c2ccccc2S1	PfM18AAP inh 29
COc1ccc(S(=O)(=O)N(C)C[C@H]2Oc3c(NC(=O)C4CCCCC4)cccc3C(=O)N([C@H](C)CO)C[C@@H]2C)cc1	PLCg1 inh 9.6 (no result: PfM18AAP inh, Rce1 inh)
COc1ccc(-c2cc(C(F)(F)F)nc(S(C)(=O)=O)n2)cc1	GC-A act 46
CCc1ccc(NC(=O)NNC(=O)c2ccc3ccccc3c2O)cc1	PfM18AAP inh 28.5
COc1cc(/C=C/C(=O)c2ccc3c(c2)OCO3)cc(Cl)c1O	PfM18AAP inh 31.6
C=CCn1c(=O)c2c(C)c(C)sc2n2c(Nc3ccc(OC)cc3)nnc12	NPR2 activator 39
NNc1ccc([N+](=O)[O-])c2[nH][nH]c(=O)c12	PLCg1 inh 23 (no result: PfM18AAP inh, Rce1 inh)
COc1cc(N=c2ssnc2Cl)c(OC)cc1Cl	PfM18AAP inh 29
Cc1cc2ncn(S(=O)(=O)N3CCCCC3)c2cc1C	none
O=C(Nc1cc(Cl)ccc1F)C1CCCN1S(=O)(=O)c1cccc2cccnc12 (stereo not given)	none (no result: PfM18AAP inh, Rce1 inh)
CN(C(=O)c1cccc(NC(=O)Cc2ccc(NC(=O)C3CCCN(C(=O)c4ccccc4)C3)cc2)c1)C1CC1 (stereo not given)	none (no result: PfM18AAP inh, Rce1 inh)
COC(=O)C1=C(C)N(Cc2ccccc2C(F)(F)F)C(=NCc2ccc3c(c2)OCO3)NC1CCc1ccccc1 (stereo not given)	none (no result: PfM18AAP inh, Rce1 inh)
O=C(NNc1nc2c(F)cccc2s1)c1ccc(F)cc1	PfM18AAP inh 30
ClC(/C=N/n1cnnc1)=C/c1ccccc1	PfM18AAP inh 31.7
CCOC(=O)[C@@H]1c2[nH]c3ccccc3c2C[C@@]2(C(=O)OC)C=CCN12	none (no result: PfM18AAP inh, Rce1 inh)
O=C(c1cc(-c2ccccc2)nn1-c1ccccc1)N1CCN(S(=O)(=O)c2ccc(F)cc2)CC1	none (no result: PfM18AAP inh)
O=C(COc1nncc2ccccc12)Nc1ccc(F)c(F)c1	none (no result: Rce1 inh)
Nc1nonc1C(=O)N1CCCC1	none
CCCCCCNC(=O)C1CSCCS(=O)(=O)N1Cc1ccccc1 (stereo not given)	none (no result: PfM18AAP inh, Rce1 inh)
C=CCSc1nnc2nc3c(nn12)c1cc(C)ccc1n3CC=C	NPR2 activator 51, GC-A act 50
Cc1cc(N2CCN(C(=O)OC(C)(C)C)C[C@H]2C)ccc1N1CCN(Cc2ccccc2)[C@@H](C)C1	none (no result: PfM18AAP inh, Rce1 inh)
Cc1nc2ccccc2c(=O)n1/N=C/c1ccccc1O	none
CCNC(=S)NNC(=S)NCc1ccccc1	PfM18AAP inh 32
Cc1[nH]nc2c1C(c1ccco1)C(C#N)=C(N)O2 (stereo not given)	none
Cc1nc2ncccn2c1-c1csc(Nc2cccc(C(=O)O)c2)n1	PfM18AAP inh 28.7
CCCCCc1ccc(OCCOCCn2c[n+](C)c3ccccc32)c(CCCCC)c1	Rce1 inh active (no result: PLCb3 inh, NPR2 activator, PLCg1 inh, GC-A act)
CCN1CCN(Cc2c(O)ccc3c(=O)c(-c4ccccc4OC)coc23)CC1	Rce1 inh active
COC(C/C=C/[C@@H](O)[C@H](C)OCc1ccccc1)OC	Rce1 inh active (no result: PfM18AAP inh)
CN(C)CCCN1C(=O)c2cccc3cccc(c23)C1=O	Rce1 inh active
CC(=O)O[C@@H]1CCC[C@@]2(C(=O)N(Cc3ccccc3)c3ccc(-c4c(C)noc4C)cc32)[C@H]1NC(=O)CCc1ccccc1	none (no result: PfM18AAP inh, Rce1 inh)
